Test results as given in the supplement of paper PMC3414501.
Structures can show the parent of a compound that is named as a salt.

Assays:
[1] = test system: S. cerevisiae SK1 pCDA2-eGFP (USY613), sporulating; experiment: CDA2-GFP sporulation assay sensitivity score (z-score vs DMSO controls); higher = stronger inhibition of sporulation, active = hit call of the paper;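 note: active if sensitivity score above 5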
[2] = test system: S. cerevisiae AD1-9 (efflux-pump deficient), vegetative growth in YPD; experiment: growth sensitivity score (doubling time z-score vs DMSO controls); higher = slower growth, strongly negative scores also mark growth inhibition (complete suppression), active = hit call of the paper
Method in brief: (§1)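 Yeast (Saccharomyces cerevisiae BY4741 and AD1-9) was grown in rich medium in microtiter plates from a starting OD600 of 0.065, with optical density read every 15 min over 24 hours. The growth sensitivity score was the difference between compound and solvent-only means, divided by the solvent-only standard deviation. Every experiment had eight solvent-only wells.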

[3] = test system: S. cerevisiae BY4741 (wild-type), vegetative growth in YPD; experiment: as above
Method in brief: as §1

[4] = stock concentration (mM, diluted 1:100): 10.1
[5] = stock concentration (mM, diluted 1:100): 10
[6] = stock concentration (mM, diluted 1:100): 19.9
[7] = stock concentration (mM, diluted 1:100): 8.9
[8] = stock concentration (mM, diluted 1:100): 9.8

## CC[C@@H](C(N)=O)N1CCCC1=O [Levetiracetam]
[1]; [4]
  CDA2-GFP sporulation assay sensitivity score: 1.7 (inactive)
[2]; [4]
  growth sensitivity score: -2.51
[3]; [4]
  growth sensitivity score: -1.26 (inactive)

## N=C(NCc1ccc(Cl)cc1)SCCCc1c[nH]cn1 [Clobenpropit]
[1]; [5]
  CDA2-GFP sporulation assay sensitivity score: 1.25 (inactive)
[2]; [5]
  growth sensitivity score: 0.21 (inactive)
[3]; [5]
  growth sensitivity score: 0.09 (inactive)

## O=c1c2ccccc2[se]n1-c1ccccc1 [Ebselen]
[2]; [5]
  growth sensitivity score: -16.9

## CCCCC/C=C\C/C=C\C/C=C\C/C=C\CCCC(=O)Nc1ccc(O)cc1
[1]; [5]
  CDA2-GFP sporulation assay sensitivity score: -4.74 (inactive)
[3]; [5]
  growth sensitivity score: 2.55 (active)

## COc1ccc2[nH]cc(CCN)c2c1 [5-Methoxytryptamine]
[1]; [5]
  CDA2-GFP sporulation assay sensitivity score: 3.61 (inactive)
[2]; [5]
  growth sensitivity score: -1.13 (inactive)
[3]; [5]
  growth sensitivity score: 0.09 (inactive)

## COC(=O)N1CCN(C(=O)Cc2ccc(Cl)c(Cl)c2)C(CN2CCCC2)C1 (stereo not given)
[1]; [5]
  CDA2-GFP sporulation assay sensitivity score: 3.34 (inactive)
[2]; [5]
  growth sensitivity score: -1.16 (inactive)
[3]; [5]
  growth sensitivity score: -1.35 (inactive)

## Cc1nnc2n1-c1ccc(Cl)cc1C(c1ccccc1)=NC2 [Alprazolam]
[1]; [5]
  CDA2-GFP sporulation assay sensitivity score: 0.37 (inactive)
[2]; [5]
  growth sensitivity score: 5.38 (active)
[3]; [5]
  growth sensitivity score: 0.23 (inactive)

## Cc1ccc(-c2nc3ccc(C)cn3c2CC(=O)N(C)C)cc1 [Zolpidem tartrate]
[1]; [6]
  CDA2-GFP sporulation assay sensitivity score: 1.79 (inactive)
[2]; [6]
  growth sensitivity score: -1.48 (inactive)
[3]; [6]
  growth sensitivity score: -0.6 (inactive)

## COc1ccc(C(CN(C)C)C2(O)CCCCC2)cc1 (stereo not given) [Venlafaxine hydrochloride]
[1]; [7]
  CDA2-GFP sporulation assay sensitivity score: -0.02 (inactive)
[2]; [7]
  growth sensitivity score: -1.06 (inactive)
[3]; [7]
  growth sensitivity score: -0.63 (inactive)

## CN1CC[C@]2(c3cccc(O)c3)Cc3nc4ccccc4cc3C[C@H]2C1
[1]; [8]
  CDA2-GFP sporulation assay sensitivity score: 5.85 (inactive)
[2]; [8]
  growth sensitivity score: -2.02
[3]; [8]
  growth sensitivity score: 0.13 (inactive)

## CS(=O)(=O)Nc1ccc(Cc2noc(-c3ccc4[nH]cc(CCN)c4c3)n2)cc1
[1]; [5]
  CDA2-GFP sporulation assay sensitivity score: 2.55 (inactive)
[2]; [5]
  growth sensitivity score: -0.07 (inactive)
[3]; [5]
  growth sensitivity score: 0.39 (inactive)
